The whole screen tested about 360,000 compounds, of which about 11,000 (3.1%) were called active. About 2% were inconclusive and are not listed. The full list was thinned out, with actives kept by preference. Unmarked numbers belong to inactive results. No stated cut-off is given here; in the data, active means fluorescence intensity above about 16000; inconclusive means no clear call, values can overlap the other calls; inactive means below that.
assay: counter-screen for toxin protease inhibitors: compound fluorescence, primary screen, artefact control for toxin protease inhibitor project, biochemical, multiplex microsphere, HTS (AID 624483); details: compound autofluorescence counterscreen, microsphere flow cytometry; stronger effect = higher value

SMILES	fluorescence intensity
CC(C)(C)c1ccc(S(=O)(=O)NC(=O)C2(C)CCN2C(=O)CC2CC2)cc1 (stereo unspecified)	4180
COc1ccc(C(=O)CC2C(=O)N(C)C(=O)N(C)C2=O)cc1	3490
COc1ccc(CN(C(=O)c2cccs2)c2nccs2)cc1OC	3950
O=C1NC[C@H](CCCCN2C[C@H](Cc3ccc(O)cc3)N(CC3CCCCC3)C(=O)C2=O)N(CCc2ccccc2)C1=O	4980
CC(=O)N1CCN(Cc2cc(=O)oc3cc(C)ccc23)CC1	5400
COCCOC(=O)c1sc(=S)n(CCOC)c1N	23500 (active)
CCn1cc(C(=O)N2CC=C(c3ccccc3)CC2)c(=O)c2ccc(C)nc21	11100
Cc1nnc(SCCCn2c(N3CCCCC3)nc3c2c(=O)[nH]c(=O)n3C)s1	20700 (active)
Nc1nc2cc(Cl)ccc2n1N	6290
Brc1cc(Br)c(Oc2cc(Br)c(Br)cc2Br)cc1Br	5260
C#CC(C)(C)NC(=O)CSc1nc2c(c(=O)n(C)c(=O)n2C)n1CCCC	5580
COC(=O)/C(NC(C)=O)=C(\C)c1ccc(Cl)cc1	17300 (active)
CSCCC(NS(=O)(=O)c1ccc2c(c1)oc(=O)n2C)C(=O)NCc1ccccc1 (stereo unspecified)	4490
COc1cccc(-c2cnc3c(NC(C)=O)cc(-c4cccc(NC(C)=O)c4)cn23)c1	3610
C[C@H](NC(=O)[C@@H]1CCCN1C(=O)[C@@H]1CCCN1C(=O)c1ccccc1)c1ccccc1	6120
CSc1cccc(NC(=S)N(C(C)C)C(C)c2ccccn2)c1 (stereo unspecified)	3430
CCOC(=O)CSc1nnc(-c2ccco2)n1C	19700 (active)
CC(C(=O)NC1CCCC1)N1CCN(S(=O)(=O)c2ccccc2Cl)CC1 (stereo unspecified)	4750
Cn1cnnc1Sc1ccc(S(C)(=O)=O)cc1[N+](=O)[O-]	3290
O=C(N1CCOCC1)N1CCOCC1	21400 (active)
CC(C)(C)c1ccc(CN2C(=O)CN=C(c3ccccc3)c3ccccc32)cc1	16300 (active)
COc1cccc(C(=O)NNC(=O)/C=C/c2ccccc2)c1	6790
CC=CCn1c(SCCCc2ccccc2)nc2c1c(=O)[nH]c(=O)n2C	3020
Cc1ccc(S(=O)(=O)N(CC(=O)NCCSC2CCCCC2)c2ccccc2F)cc1	7650

SMILES	fluorescence intensity
CC(=O)c1cccc(-c2cnc3c(NC=O)cc(-c4ccc(N(C)C)cc4)cn23)c1	3260
COc1ccc(C2C(C#N)=C(N)Oc3cc(N)ccc32)cc1OC (stereo unspecified)	23300 (active)
COc1ccc(CCNC(=O)CN2C(=O)CCSc3ccccc32)c(OC)c1	4070
COc1cccc2cc(C(=O)NCc3ccc(C)cc3)c(=N)oc12	4920
COCCOC(=O)C1=C(C)NC(=O)CC1c1cc2c(cc1Br)OCO2 (stereo unspecified)	22200 (active)
c1nnc2c3c4c(sc3ncn12)CCC4	23300 (active)
Cc1ccc2nc(-c3ccccc3)c(CC3CCCCC3)n2c1	8550
Cc1c(C(=O)NNC(=O)c2ccncc2)oc2ccccc12	6810
CCN(C(=O)COc1cccnc1[N+](=O)[O-])C1CCS(=O)(=O)C1 (stereo unspecified)	2480
CC1CC(=NNC(=O)C2COc3ccccc3O2)CC(C)(C)C1 (stereo unspecified)	4030
O=C(CNS(=O)(=O)c1ccccc1)N1CCN(C(=O)c2ccco2)CC1	5790
COc1cnc(SCc2ccc(Cl)c(Cl)c2)nc1Cl	20800 (active)
CCOC(=O)C1C(=O)NCC1c1ccccc1 (stereo unspecified)	9370
CN(C)CCN1CCN(c2cc(-c3cccc(Cl)c3)nc3ccnn23)CC1	3570
CCOC(=O)C1=C(CN2CCc3ccccc32)NC(=O)NC1c1cc(C)ccc1C (stereo unspecified)	23800 (active)
O=S(=O)(NCCc1ccncc1)c1ccccc1	3020
Cc1cc(NC(=O)c2cnn3cccnc23)n(-c2ccccc2)n1	19500 (active)
O=C(Nc1ccc2c(c1)nc1n2CCCCC1)c1cc(S(=O)(=O)N2CCOCC2)ccc1Cl	2940
COCCn1c(SCC(=O)c2[nH]c(C)c(C(C)=O)c2C)nc2ccccc2c1=O	3120
CCCNC(=O)c1cc2c(c(-c3cccc(-c4ccc(C#N)cc4)c3)n1)[C@@H](CCO)N(C(=O)CC)C2	4490
CC(=O)N(C1=NCCCS1)c1ccccc1F	24900 (active)
COc1ccc(NC(=O)C2Cc3c(-c4ccc5c(c4)OCO5)ccnc3O2)cn1 (stereo unspecified)	2850
COc1ccc(C(=O)NC2(C(F)(F)F)NC(=O)N(CCCc3ccccc3)C2=O)c(OC)c1OC (stereo unspecified)	8270
COc1cccc(CN(C)C(=O)CC[C@H]2O[C@@H](n3cnc4c(NC(=O)c5ccccc5)ncnc43)[C@H](O)[C@@H]2O)c1	5840

SMILES	fluorescence intensity
CCC(CC)C(=O)N1CCN(c2cccc(C)c2C)CC1	2200
Cc1ccccc1S(=O)(=O)NC(=O)C1(C)CCN1C(=O)Cc1ccc(Cl)cc1Cl (stereo unspecified)	3450
Cc1cc(C)cc(NC(=O)COC(=O)c2cc(C)oc2C)c1	4090
CCN(CC)c1ncnc2c1ncn2[C@H]1CN(Cc2cccs2)C[C@@H](CO)O1	3720
O=C(COC(=O)/C=C/c1ccc(OC(F)F)cc1)NC1CCCCC1	5950
COc1ccc(Nc2nc(-c3ccccc3)cs2)cc1	23300 (active)
Oc1ccc(CNc2ccccc2O)cc1	3590
COCCOCCn1cnc2ccccc21	9770
CCCCN(CCCC)CCNC(=O)CN1C(=O)COc2ccc(S(=O)(=O)N3CCOCC3)cc21	5470
CS(=O)(=O)N(CC(=O)N1CCOCC1)c1cccc(Cl)c1Cl	4130
CC(=O)Nc1cc(C(=O)O)ccc1S(=O)(=O)c1ccc(Cl)cc1	22400 (active)
Cc1nn(-c2ncc(C(F)(F)F)cc2Cl)c(=O)n1-c1ccccc1	2340
O=c1c2ccccc2ncn1/N=C/c1ccccc1	3940
CC1(C)OC(=O)C2=C(C[C@@H](C3CC3)O[C@H]2CCc2cccc(Cl)c2)O1	6150
COc1ccc(OC)c(NC(=O)Cc2cccs2)c1	3820
O=C(c1cc(COc2ccc(F)cc2F)on1)N1CCOCC1	6230
CCCN(CCC)CCNC(=O)c1cc2c(C)nc3ccccc3c2o1	23700 (active)
CCOC(=O)N/N=C1\CC(C)S(=O)(=O)c2ccc(Cl)cc21 (stereo unspecified)	3940
C/C(=N\NC(=S)Nc1ccc(C)cc1)c1cc2ccccc2o1	4230
O=C(c1ccco1)N1CCN(C(=S)Nc2cc(F)cc(F)c2)CC1	5420
CCCNC(=O)c1cc(C2CCCN(C(=O)c3ccc4c(c3)CCO4)C2)on1 (stereo unspecified)	3960
NC(c1ccccc1)c1csc(NC(=O)Nc2cccc(C(F)(F)F)c2)n1 (stereo unspecified)	3690
CCCS(=O)(=O)N1CCCC(C(=O)NCc2ccco2)C1 (stereo unspecified)	2870
CCOC(=O)c1cnc(-n2nc(C)cc2C)nc1-n1nc(C)cc1C	16800 (active)

SMILES	fluorescence intensity
CCCC(=O)N1CCC1(C)C(=O)NCc1ccc(SC)cc1 (stereo unspecified)	4000
COc1ccc(CCN2C(=O)C(C)=C(C)C2=O)cc1OC	3920
CCCCNC(=O)CSc1nccn1Cc1ccccc1	8790
CCOC(=O)Cc1ncccc1C(=O)Nc1ccc(OC)cc1	3720
Cc1ccc(C(=O)OCC(=O)NCc2ccc3c(c2)OCO3)s1	3100
N=c1c2c3c(sc2ncn1N)CCCCC3	19400 (active)
Cc1nc2c(OCC(=O)C(C)(C)C)cccn2c1N(C)Cc1cccs1	2880
COCCNC(=O)c1cc2c(Br)ccc(Br)c2nc1N	4280
C#CCNC(=O)C[C@@H]1C[C@@]2(C(=O)OCC)CCCC=C2N(Cc2ccco2)C1=O	4250
Cc1nc(C(F)(F)F)ccc1C(=O)N1CCC1(C)C(=O)NS(=O)(=O)c1ccccc1Cl (stereo unspecified)	2880
O=C(CC[C@H]1O[C@@H](n2ccc(=O)[nH]c2=O)[C@H](O)[C@@H]1O)N[C@H](Cc1ccccc1)C(=O)NCCCN1CCCC1=O	4310
CCC(C(=O)N1CCN(S(=O)(=O)c2sc(C(=O)O)c(C)c2C(=O)O)CC1)c1ccccc1 (stereo unspecified)	9090
CCc1cc2cc(OC)ccc2nc1SCC(=O)Nc1cc(OC)c(OC)cc1C(=O)O	4520
Cc1ccc(NCc2n[nH]c(=S)n2-c2ccccc2)cc1Cl	4580
CCOC(=O)CSc1nc2c(sc(=S)n2CCc2ccccc2)c(=O)n1Cc1ccco1	16400 (active)
COc1ccc(-n2ncc3c(SCC(=O)NNC(C)=O)ncnc32)cc1	3990
CCOc1ccc(C(=O)Nc2cccc(SC)c2)cc1	2060
CC1(C(=O)NCc2ccc(F)c(F)c2)Cc2c(-c3ccc4c(c3)OCO4)ccnc2O1 (stereo unspecified)	2890
CCOc1cccc(=O)c2c(C)n(CC3CCCO3)c(C)c12 (stereo unspecified)	22100 (active)
COc1ccc(C(C#N)=C2C=CC(=NO)c3ccccc32)cc1	5680
COc1cccc(OCC(=O)NNC(=O)c2cnccn2)c1	2360
O=C(NCc1ccco1)C1CCCN1S(=O)(=O)c1ccccc1C(F)(F)F (stereo unspecified)	4200
CCn1c(=O)cc(SCC(=O)NCCC2=CCCCC2)c2ccccc21	2540
Cc1cc(NC(=O)[C@H](C)NC(=O)c2ccco2)ccc1Br	3700

Source: PubChem BioAssay AID624483 (NMMLSC, 2012)
